Source: paper PMC4336329 (PLoS ONE, 2015)
Screen size: about 310,000 compounds; about 14,000 (4.5%) showed an effect of 50% or more. The effect is printed as a negative number. The sample holds strong results, similar compounds and a random draw of the others, so the mix is not that of the screen.

biological target: human ether-à-go-go-related gene (hERG) potassium channel (human, UniProt Q12809); assay: primary screen, population patch clamp on CHO cells stably expressing hERG; higher = less effect of the substance
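Further: peak tail current of the secondary pulse compared with the same well before compound.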

human ether-à-go-go-related gene (hERG) potassium channel, sequence (Q12809 whole entry, looked up): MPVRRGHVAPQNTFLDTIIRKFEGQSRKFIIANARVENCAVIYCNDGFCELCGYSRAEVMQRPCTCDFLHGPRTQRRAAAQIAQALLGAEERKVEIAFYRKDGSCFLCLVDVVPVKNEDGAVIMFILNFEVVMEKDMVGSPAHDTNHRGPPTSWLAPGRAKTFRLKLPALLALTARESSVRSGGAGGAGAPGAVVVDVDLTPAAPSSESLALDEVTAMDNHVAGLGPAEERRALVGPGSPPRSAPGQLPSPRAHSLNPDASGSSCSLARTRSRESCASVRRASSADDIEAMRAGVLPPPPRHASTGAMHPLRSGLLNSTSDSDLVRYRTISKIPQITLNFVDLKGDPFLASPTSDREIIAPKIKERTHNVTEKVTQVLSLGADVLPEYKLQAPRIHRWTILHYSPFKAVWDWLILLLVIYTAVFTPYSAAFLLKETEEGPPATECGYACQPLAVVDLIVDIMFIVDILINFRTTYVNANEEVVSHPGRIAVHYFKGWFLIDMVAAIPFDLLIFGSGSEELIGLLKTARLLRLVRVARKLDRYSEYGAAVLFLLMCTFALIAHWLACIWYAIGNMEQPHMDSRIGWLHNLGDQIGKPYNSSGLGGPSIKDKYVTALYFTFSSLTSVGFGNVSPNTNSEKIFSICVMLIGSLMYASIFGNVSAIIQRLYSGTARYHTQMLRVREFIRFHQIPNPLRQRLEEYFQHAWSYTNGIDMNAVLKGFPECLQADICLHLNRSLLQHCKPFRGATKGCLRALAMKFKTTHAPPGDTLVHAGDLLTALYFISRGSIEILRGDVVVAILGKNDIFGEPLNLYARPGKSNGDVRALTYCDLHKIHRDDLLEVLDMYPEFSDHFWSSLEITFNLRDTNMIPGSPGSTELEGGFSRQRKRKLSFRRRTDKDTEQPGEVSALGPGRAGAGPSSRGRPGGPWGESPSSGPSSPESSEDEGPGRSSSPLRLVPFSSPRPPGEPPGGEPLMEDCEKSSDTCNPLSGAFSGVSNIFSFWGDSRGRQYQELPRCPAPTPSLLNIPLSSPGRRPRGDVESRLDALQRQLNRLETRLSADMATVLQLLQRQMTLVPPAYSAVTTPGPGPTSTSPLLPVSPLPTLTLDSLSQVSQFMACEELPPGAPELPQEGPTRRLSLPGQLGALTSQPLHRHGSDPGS

Compound | hERG current change (%, negative = inhibition) at 10uM
CC(C)(/C=N/O)/[N+]([O-])=C/c1ccccc1 | 20.1%
Cc1onc(-c2ccccc2)c1CNC(=O)C1COc2ccccc2O1 (stereo not shown) | -23%
O=C(NCCCc1ccccc1)c1ccc(-n2cncn2)c([N+](=O)[O-])c1 | -60.5%
COc1ccccc1C(CNC(=O)CSc1ccc2ccccc2c1)N(C)C (stereo not shown) | -34.9%
Cc1ccccc1Nc1cc(C(=O)NCC2CCCO2)c2ccccc2n1 (stereo not shown) | -15.6%
Cc1cccc(C(=O)NNC(=O)c2csc(N3CCOCC3)n2)c1C | -9.89%
O=C(Nc1ccnn1C1CCN(Cc2c(F)cccc2Cl)CC1)C1CCCC1 | -32.1%
O=C(NCCc1ccc(Cl)cc1)C1CCCN(S(=O)(=O)N2CCCCCC2)C1 (stereo not shown) | -18.7%
O=C(CCNc1ccc(Cc2ccncc2)cc1)c1ccc([N+](=O)[O-])cc1 | -56.8%
O=C(NC(=S)NCCCN1CCOCC1)c1ccc(Br)cc1 | -42.9%
COc1ccc(N2CCN(CC(=O)c3ccc(Cl)cc3)CC2)cc1 | 10.5%
CCCCCCCCn1c(=O)c(C(=O)OCC)c(O)c2ccccc21 | 14.5%
CC(C)Oc1cccc(C(=O)Nc2ccc(NC(=O)c3ccco3)cc2)c1 | 6.06%
c1cncc(N=c2scc(-c3cccc4ccccc34)n2CCCn2ccnc2)c1 | -56.5%
CCc1c(C)nc2ncnn2c1N1CCC(C(=O)NCc2ccc3c(c2)OCO3)CC1 | -68.7%
Cc1ccc(N2C(=O)C(CN3CCCC3)C2c2ccccc2)cc1 (stereo not shown) | -78.5%
CN1CCN(C(c2cccs2)c2nnnn2Cc2ccc(F)cc2)CC1.Cl (stereo not shown) | -13.1%
CCCc1c(C)c(C#N)c2nc3ccccc3n2c1NCCCN1CCOCC1 | -44%
Cn1c(-c2ccccc2)cnc1NCc1cc2c(cc1[N+](=O)[O-])OCO2 | -55%
COC(=O)c1cccc(NC(=O)c2cnn(C)c2)c1 | 15.9%

Compound | hERG current change (%, negative = inhibition) at 10uM
Cc1csc(SCC(=O)Nc2cccc(S(=O)(=O)N3CCOCC3)c2)n1 | -6.13%
Fc1cccc(-c2cc3nc4c(c(N5CCOCC5)n3n2)CCCC4)c1 | -24.1%
CCCCN(C)Cc1c(C)[nH]c2ccc(Cl)cc2c1=O | -55.3%
COc1ccc(-n2nnnc2/C=C\Nc2ccc(C)cc2)cc1 | 16%
Cc1ccccc1/C=C\c1nc2ccccc2c(=O)[nH]1 | 10.5%
CN(C)c1ccc(/C=N/NC(=O)CCCO)cc1 | 24.4%
Cc1cc(C)c(S(=O)(=O)N2CCN(c3ccc([N+](=O)[O-])c(-n4nc(C)cc4C)c3)CC2)c(C)c1 | -7.91%
CCn1c(SCC(=O)Nc2nc(-c3ccc(C)cc3)cs2)nnc1-c1ccccc1 | -1.44%
Cc1cc(=O)oc2c(C(=O)/C=C\c3cccs3)c(O)ccc12 | 11.1%
COc1ccc(-n2cnc3c(sc4nc(N5CCOCC5)c5c(c43)CCCC5)c2=O)cc1 | 21.3%
CCN(CC)S(=O)(=O)c1ccc(N2CCOCC2)c(NC(=O)c2cccc3ccccc23)c1 | 7.99%
CCCC(=O)NNC(=O)Nc1ccccc1 | 19.8%
O=C1c2ccccc2C(=O)N1CSc1nnnn1-c1ccccc1 | -3.73%
Cc1nc(NCCCO)c(C#N)c2c1COC(C)(C)C2 | -15%
COc1cc(C(=O)OC(C)C(=O)Nc2ccc3c(c2)OCO3)ccc1OCc1c(C)noc1C (stereo not shown) | 15.8%
O=C(NCC(c1cccnc1)N1CCN(c2ccc(F)cc2)CC1)c1cccc(Cl)c1 (stereo not shown) | -66.2%
O=C(COc1ccccc1)Nc1cc2c3c(c1)CC(=O)N3CCC2 | -36%
COc1ccc(CN2CCN(C(=O)c3ccco3)CC2)cc1 | -12.3%
CC(c1ccc(F)cc1)n1c(-c2ccc3ccccc3n2)n[nH]c1=S (stereo not shown) | 18.1%
CC(C)NC(=O)Cn1c(SCC(=O)c2ccc(F)cc2)nc2ccccc21 | 6.27%

Compound | hERG current change (%, negative = inhibition) at 10uM
Cn1c(CN2CCCC2)nc2cc(NC(=O)c3ccc(Cl)cc3)ccc21 | -82%
CC[n+]1c(SC)ccc2cc(OC)ccc21.[O-][Cl+3]([O-])([O-])[O-] | -10.6%
Cc1ccc(N(CC(=O)NC2CCCC2)C(=O)CCC(=O)Nc2nc(C)cs2)cc1 | -11.9%
COc1cccc(-c2nn(-c3ccc(F)cc3)cc2C(=O)NCC2CCCO2)c1 (stereo not shown) | -49.7%
COc1ccc(C2c3[nH]c4ccccc4c3CCN2Cc2cccn2-c2ncccn2)cc1C (stereo not shown) | -52%
Cc1ccc(Cc2nnc(SCC(=O)Nc3ccc(C)cc3C)[nH]c2=O)cc1 | 5.33%
O=C(NCc1ccncc1)C1CCC(=O)N(CCc2ccc(Cl)cc2)C1 (stereo not shown) | -65.5%
COC(=O)C1CCN(C(=O)COC(=O)c2n[nH]c3ccccc23)CC1 | 10.8%
Cn1c2ccccc2c2ncn(CCCN3CCOCC3)c(=O)c21 | -16.6%
COc1ccc(-c2nn(CCC#N)cc2C(=O)Nc2cccc([N+](=O)[O-])c2)cc1OC | -57.9%
C=CCc1ccc(OCCCCN2CC(C)OC(C)C2)c(OC)c1.O=C(O)C(=O)O (stereo not shown) | -25.8%
CN(CC(=O)Nc1cccc(F)c1)C(=O)/C=C/c1ccc2ccccc2n1 | 7.19%
CN1CCN(CC(=O)Nc2nc(-c3ccccc3)cs2)CC1 | -40.4%
Cc1cc(C)cc(Nc2cc(C)nc3nc(C)nn23)c1 | -14.7%
CN(CCCC(=O)Nc1ccncc1)S(=O)(=O)c1ccc(Cl)cc1 | -53.8%
O=C(O)c1cc(S(=O)(=O)NCc2ccco2)c(Cl)cc1Cl | 14.9%
C=CCn1c(SCc2cccc(F)c2)nc2cc(C(=O)N3CCC(C(N)=O)CC3)ccc2c1=O | -34.7%
O=C(O)C(=O)O.OC(CNC1CCCCCCC1)c1ccccc1 (stereo not shown) | 2.95%
